HEK293 viab – counter-screen for SNCA expression inhibitors: cell viability; actives 0.12% (n = 150,000); AID 1671193; HEK-293-SNCA-luc viability, GF-AFC fluorescence, 24 h; Potency, µM (highest dose often 57.1 µM), without a hit: top-dose activity change, negative = cytotoxicity, hits mostly cytotoxic;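 also: 0% = DMSO-treated cells and -100% = medium-only wells without cells; nearly all actives have a fitted effect of over 30% in size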
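HEK-293-SNCA-luc cells (1500/well) plated 24 h, then exposed 24 h to a dilution series; GF-AFC added 30 min at 37C, fluorescence 405/540 nm; normalised to medium-only and DMSO wells, Hill fit.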
hNpr1 antagonist – antagonists of human natriuretic peptide receptor Npr1 | actives 1.6% (n = 76,000) | AID 1347048 | P16066 | Potency, µM (top dose mostly 46.3 µM), for inactives: top-dose activity change, negative = inhibition, usual class: inhibitors | HEK293 hNpr1 GloSensor cGMP, ANP-stimulated luminescence; calls by dose curve; also: nearly all actives have a fitted effect of over 60% in size
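HEK293 cells stably expressing human Npr1 and cGMP GloSensor pGS-40F, loaded 2 h with 2% GloSensor reagent, given compound 30 min at room temperature. Luminescence read before and 20 min after 0.1 nM hNppA.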
FLuc inh – Photinus pyralis luciferase inhibition; P08659; purified P. pyralis luciferase, luminescence, biochemical; Potency, µM (titrated, usually from 115 µM), hits mostly inhibitors; actives 2.5% (n = 76,000); AID 1347043; also: nearly all actives have a fitted effect of over 65% in size
Target sequence (P08659 whole entry, looked up): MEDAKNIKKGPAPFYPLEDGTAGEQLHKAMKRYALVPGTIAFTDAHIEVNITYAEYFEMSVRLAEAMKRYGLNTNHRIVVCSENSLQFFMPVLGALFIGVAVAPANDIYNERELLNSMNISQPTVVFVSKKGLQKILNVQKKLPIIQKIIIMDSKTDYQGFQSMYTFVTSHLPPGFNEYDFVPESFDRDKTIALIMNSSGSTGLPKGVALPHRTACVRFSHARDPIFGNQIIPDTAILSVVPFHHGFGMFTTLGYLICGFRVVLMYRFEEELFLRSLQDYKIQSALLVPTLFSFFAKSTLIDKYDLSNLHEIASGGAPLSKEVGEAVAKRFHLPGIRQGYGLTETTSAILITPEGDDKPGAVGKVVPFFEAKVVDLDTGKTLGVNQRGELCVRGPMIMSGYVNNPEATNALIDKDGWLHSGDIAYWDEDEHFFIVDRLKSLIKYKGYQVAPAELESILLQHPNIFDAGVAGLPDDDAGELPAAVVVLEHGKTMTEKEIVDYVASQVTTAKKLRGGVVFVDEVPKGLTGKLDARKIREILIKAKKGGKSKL
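Luminescence read by CCD imager after adding enzyme (10nM final) to wells holding compound, titrated in qHTS. Substrates 10uM each D-luciferin and ATP; buffer 50mM Tris acetate pH 7.5, 10mM Mg acetate, Tween-20, BSA.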
SNCA expr inhib – reduces expression of the alpha-synuclein gene. HEK-293 SNCA-luciferase knock-in, luminescence, 24 h. Potency, µM (doses to about 57.2 µM), for the others: top-dose activity change, negative = inhibition, most hits filed as inhibitors. actives 0.17% (n = 140,000);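 also: plate controls were DMSO cells for no effect and cell-free wells for full effect; nearly all actives have a fitted effect of over 45% in size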
HEK cytotox – HEK 293 cell cytotoxicity. Potency, µM (titrated, usually from 115 µM), inactives show at the highest dose activity change, negative = cytotoxicity, usual class: inhibitors. actives 6.6% (n = 94,000). AID 1345083. HEK 293 viability, ATP luminescence (CellTiter-Glo), 48-72 h; also: nearly all actives have a fitted effect of over 60% in size
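Read-out: CellTiter-Glo ATP luminescence. Cells: HEK 293, 250 cells/well. Exposure: 48 or 72 hr, 37 degree Celsius.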
NIH3T3 tox – NIH 3T3 cell cytotoxicity. NIH 3T3 viability, CellTiter-Glo ATP luminescence, 48-72 h. Potency, µM (series often up to 96.7 µM), for the others: at the top dose activity change, negative = cytotoxicity, most hits filed as inhibitors. actives 4.3% (n = 94,000). AID 1345082; also: nearly all actives have a fitted effect of over 55% in size
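Cytotoxicity is measured as loss of cellular ATP: NIH 3T3 cells (400/well) are exposed to compound for 48 or 72 hr at 37 °C, then CellTiter-Glo luminescence is imaged after 10 min at room temperature.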
* hit, by the source's call; i = inactive; ? = inconclusive; . = no result given; ! = not confirmed by another sample; [ ] = another dose, or the depositor's remark. Shown are actives, neighbours in structure and some others; about 7.4% of the full set was active somewhere. Unless noted, calls follow the shape of the dose curve; as a rule, active = well fitted curve in the direction sought with a large enough effect; inconclusive = small, poorly fitted or top-dose-only effect, or another doubt; inactive = no such curve, though single readings can be large; an effect the other way counts as inactive or inconclusive. Unless noted, % is scaled to controls: 0 for no effect and ±100 for the full control effect; potency is read from the fitted curve at half-maximal effect.

SMILES	HEK293 viab	hNpr1 antagonist	FLuc inh	SNCA expr inhib	HEK cytotox	NIH3T3 tox
Cn1cc(-c2cnc3[nH]cc(CC(=O)NCc4ccncc4)c3c2)cn1	6.8%[87.6 µM]	0.2%[70.6 µM]	i	-5.3%[87.6 µM]	-10.0%[172 µM]	?
Cc1cc(F)cc(CN2CCc3nc(C(=O)Nc4ccccc4)oc3CC2)c1	-5.6%[87.6 µM]	12.6µM*	22.4µM*	24.2%[87.6 µM]	?	25.1µM*
Cc1nnc2ccc(N3CCC(NC(=O)NC(C)C)C3)nn12 (stereo not given)	.	.	.	.	i	-5.9%[138 µM]
COc1cc2ncnc(N3CC4CCC(C3)N4CC(F)(F)F)c2cc1OC	-2.8%	.	.	17.2%	-7.1%	?
COc1cccc(-c2cc(C3CCN(C(=O)NCCc4ccccc4)CC3)[nH]n2)c1	0.0%	-19.3%	i	0.2%	?	-3.8%
O=C(Nc1ccc2ncnc(N3CCCCC3)c2c1)c1c(F)cccc1Cl	?	-7.0%	i	0.3%	50.1µM*	?
CCC1CN(c2ccc(-c3nc(-c4ccc(OC)cc4)no3)cn2)CCN1C (stereo not given)	-6.4%	-3.7%	?	85.4%	?	79.4µM*
COc1ccccc1-c1cc(C(=O)NCc2c(C)cc(C)[nH]c2=O)c2c(c1)ncn2C	-27.4%[87.6 µM]	4.8%[70.6 µM]	i	-20.9%[87.6 µM]	?	39.8µM*
COc1ccc(-c2nc(N3CCOCC3)cc3c2CN(Cc2ccccc2)C3=O)cc1OC	1.5%	-10.1%	i	25.7%	?	?
N#Cc1cccc(-c2cn3cc(C(=O)NCc4cccc(Cl)c4)nc3s2)c1	-8.8%	.	.	-25.1%	?	-15.6%
COCc1ccc2c(c1)c(OC(C)(C)C(=O)NCCCN1CCCC1=O)nn2CCC(C)C	-4.6%	-2.4%	i	-23.4%	-1.3%	31.6µM*
Cc1cc(Cn2cc3c4c(cccc42)[C@H](CC(C)C)N[C@H](C(=O)NCC2CC2)C3)no1	?	-6.4%[70.6 µM]	i	?	79.4µM*	89.1µM*
Cn1c(CN2CC[C@H](c3nc4ccccc4[nH]3)C2)nc2ccccc21	-19.8%[87.6 µM]	-14.6%[70.6 µM]	i	-19.3%[87.6 µM]	44.7µM*	?
COc1cccc(CNC(=O)C2CCN(C(=O)c3ccc(-c4ccccc4OC)cc3)CC2)c1	8.8%[12.5 µM]	.	.	-4.2%	?	?
CC(C)C[C@@H]1N[C@H](C(=O)NC2CCCC2)Cc2c[nH]c3cccc1c23	?	-3.9%[70.6 µM]	i	?	31.6µM*	50.1µM*
Cn1cccc1-c1noc(C2CCN(Cc3noc(-c4ccccc4)n3)C2)n1 (stereo not given)	12.7%	.	.	41.0%	?	?
O=C(C1CCCN1C(=O)c1ccccc1Cl)N1CCC(c2ccccc2)CC1 (stereo not given)	-12.9%	.	.	?	?	?
Cc1ccc2c(n1)N(C)[C@H](CO)CCN(Cc1ccc(C(F)(F)F)cc1)C2	?	-10.6%[70.6 µM]	i	?	35.5µM*	63.1µM*
Cc1ccc(-c2noc([C@@H]3Cc4nc[nH]c4CN3Cc3ccc(F)cc3)n2)cc1	?	?	50.1µM*	?	89.1µM*	35.5µM*
COCCN1CCN(Cc2ccc(-c3n[nH]c4c3C(=O)c3c(NC(=O)NN5CCOCC5)cccc3-4)cc2)CC1	0.15µM*	.	.	.	.	.
CCCCN1CCN(C(=O)c2csc(N3CCN(c4cccc(Cl)c4)CC3)n2)CC1	?	-29.9%	i	?	22.4µM*	?
O=C(NCCc1ccccc1)c1ccc2nnc(-c3ccc(F)cc3)n2c1	-13.9%	.	.	7.2%	-24.1%	?
Cc1csc(NC(=O)c2nc3c(o2)CCN(Cc2c(F)cccc2F)CC3)n1	-5.9%[87.6 µM]	2.7%[70.6 µM]	28.2µM*	39.4%[87.6 µM]	?	?
Cc1nc(C2CCCCN2C(=O)Nc2ccccc2F)n[nH]1 (stereo not given)	-27.0%	.	.	27.4%	-11.1%	-17.9%
O=C(Nc1ccc(F)cc1)c1ccc2oc(-c3cccnc3Cl)nc2c1	-3.8%[12.5 µM]	.	.	47.4%	?	?
SMILES	HEK293 viab	hNpr1 antagonist	FLuc inh	SNCA expr inhib	HEK cytotox	NIH3T3 tox
c1ccc(Oc2cc3c(cn2)NCCN(Cc2ccsc2)C3)cc1	6.4%[87.6 µM]	3.9%[70.6 µM]	i	11.3%[87.6 µM]	?	-22.8%[138 µM]
O=C(c1ccccc1OC1CN(Cc2cccc(C(F)(F)F)c2)C1)N1CCOCC1	-16.8%	.	.	2.9%	?	?
O=C(NC1CCCN(c2ccc3nnc(-c4ccccc4)n3n2)C1)c1ccccn1 (stereo not given)	.	.	.	.	28.2µM*	?
CCOc1ccccc1CN1CCO[C@@H](COC)[C@@H]1c1ccccc1	12.6%	.	.	-4.7%	39.8µM*	-27.4%
O=C(CNC(=O)c1ccc(-c2cnc3ccccc3c2)cc1)NCC(F)(F)F	.	.	.	.	-29.8%	-16.9%
COc1cccc(CNC(=O)c2c[nH]c3ncccc23)c1	4.9%[87.6 µM]	5.4%[70.6 µM]	39.8µM*	17.8%[87.6 µM]	-15.3%[172 µM]	?
COCCNC(=O)C1CCc2sc(C(=O)N(C)C)cc2C1 (stereo not given)	7.3%	4.7%	i	5.1%	-2.7%	i
COc1ccc(-c2[nH]nc3ncc(-c4ccccc4F)nc23)cc1F	-0.6%[87.6 µM]	-15.7%[70.6 µM]	i	?	?	50.1µM*
Cc1ccc(C2NC(=O)N(CC(=O)Nc3c(C)cccc3Cl)C3=C2C(=O)OC3)cc1 (stereo not given)	-0.5%	-0.1%	i	16.0%	14.0%	0.2%
Cn1cccc1CN1CCC2(COc3ccccc3C(=O)N2)C1 (stereo not given)	-3.7%[87.6 µM]	-1.8%[70.6 µM]	i	-16.2%[87.6 µM]	?	?
COc1cccc(CN2CCOC3(CCN(Cc4cccc(Cl)c4)CC3)C2=O)c1	-23.4%[87.6 µM]	-18.6%[70.6 µM]	i	-28.7%[87.6 µM]	79.4µM*	?
CCC(C)Cc1nccc(C2(c3ccccc3Cl)CCNCC2)n1 (stereo not given)	?	-4.4%	i	-1.5%	25.1µM*	28.2µM*
COc1ccccc1-c1ccc(C(=O)N2CCC(N[S+](=O)([O-])c3cccs3)CC2)cc1	3.7%[12.5 µM]	.	.	-3.4%	89.1µM*!	?
C#CCNC(=O)c1nc2sccn2c1-c1cccc(C(F)(F)F)c1	0.4%[87.6 µM]	.	.	-13.6%[87.6 µM]	?	?
Cc1cc(Cn2cc3c4c(cccc42)[C@H](CC(C)C)N[C@H](C(=O)NCc2ccco2)C3)no1	-19.0%	-2.8%	i	-4.8%	39.8µM*	28.2µM*
COCCN[C@@H]1C[C@@H]2c3[nH]c4ccccc4c3C[C@@H](C(=O)OC)N2[C@H](c2cccc(OC)c2)C1	2.2%	?	i	-12.1%	22.4µM*	?
Cc1ccc(CN2CCn3c(nn(-c4ccc([N+](=O)[O-])cc4)c3=O)C2)cc1	-11.9%	?	i	-3.4%	44.7µM*	?
CN(Cc1ccccc1)C(=O)c1ccc2c(c1)NC(C)(CNCc1ccccc1)CO2 (stereo not given)	-8.5%[87.6 µM]	-7.4%[70.6 µM]	i	-12.7%[87.6 µM]	?	89.1µM*

Compound activity deposited in PubChem by National Center for Advancing Translational Sciences (NCATS).
